Results published in PubChem BioAssay AID2289 (National Center for Advancing Translational Sciences (NCATS), 2010).
Among all 340,000 compounds or so, about 3,300 (0.97%) were called active. Inconclusive results (about 9%) are left out. Calls come from the whole dose curve; as a rule, active = well fitted inhibition curve with a large enough effect; inconclusive = small, poorly fitted or top-dose-only effect, or effect the other way; inactive = flat fitted curve, though single readings scatter. The list shows a part of the results.

Experiment: qHTS Assay for Modulators of miRNAs and/or Inhibitors of miR-21; note: nearly all actives have a fitted effect of over 55% in size
Details: HeLa miR-21-FLuc reporter, luciferase luminescence, 48 h; actives lower the signal
Method in brief: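 Luminescence from a firefly luciferase reporter carrying a miR-21 binding site downstream, stably expressed under a CMV promoter in HeLa cells that make miR-21 endogenously, reports miRNA modulation after 48 h compound exposure up to approximately 40uM final.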
Potency is the fitted concentration of half-maximal effect.

Potency, active:
CC(C)Oc1cccc(C(=O)NC2=NCCS2)c1 3.69 µM
Oc1ccc(-c2csc(Nc3ncccn3)n2)cc1O 5.85 µM
O=C(OC1CCCCC1)c1cc2ccccc2oc1=O 16.5 µM
CCc1cccc2c(C(=O)COC(=O)c3ccccc3)c[nH]c12 16.5 µM
Cc1c(-c2nc(-c3ccc(C(F)(F)F)cc3)no2)n(C)oc1=O 0.293 µM
Cc1ccccc1OCCCn1c(=O)sc2ccccc21 6.56 µM
O=C(O)c1ccc(N/N=C/c2ccc(-c3ccc(Cl)cc3Cl)o2)cc1 18.5 µM
Cn1nnc2cc(C(=O)Nc3ccc4ccccc4c3)ccc21 0.585 µM
COc1ccc(OCc2cc(C(=O)N3CCSCC3)no2)c(Cl)c1 4.65 µM
O=C(NCc1ccco1)c1cc(-c2ccccc2)on1 7.36 µM
Cc1ccnc(NC(=S)NC(=O)c2ccco2)c1 1.17 µM
c1ccc(-c2csc(Nc3ncccn3)n2)cc1 0.208 µM
O=C(C[n+]1cn(C(F)F)c2ccccc21)c1ccc(OC(F)F)cc1 5.85 µM
Cc1ccc(OCC(=O)Nc2ccc(F)cc2)c([N+](=O)[O-])n1 7.36 µM
O=C(COc1ccccc1Br)Nc1ccc2c(c1)OCCCO2 0.927 µM
Cc1cccc(NC(=O)Cc2noc3ccccc23)c1 5.85 µM
CCSc1nnc(NC(=O)COc2ccccc2[N+](=O)[O-])s1 3.69 µM
CCCCCNc1nc(-c2ccccc2)cs1 1.65 µM
Cc1cccc(-c2nsc(SCC(=O)Nc3ccc4c(c3)OCO4)n2)c1 13.1 µM
CCOc1ccc(/C=C/C2=NNC(=O)CC2)cc1 5.85 µM
Cc1cccc(NC(=S)NNC(=O)c2ccc3c(c2)OCO3)c1 0.464 µM
Cc1ccc(-c2nn(-c3ccccc3)cc2CO)cc1 14.7 µM
CC(=O)NCCC(=O)Nc1nc2ccc(Oc3ccccc3)cc2s1 1.65 µM
N#Cc1ccccc1OCC(=O)Nc1ccc2c(c1)OCCCO2 2.61 µM
O=C(NNC(=S)Nc1ccccc1Cl)c1ccccc1Br 0.927 µM
Cc1csc(Nc2ccc(Cl)cc2)n1 10.4 µM
O=C(c1cc2ccccc2oc1=O)N1CCOCC1 16.5 µM
Cc1ccc(-c2nn(-c3ccccc3)cc2CO)o1 1.47 µM
Cc1ccc(Nc2nc(C)cs2)cc1 6.56 µM
N=c1oc2cc(O)ccc2cc1C(=O)Nc1nc2ccccc2s1 1.04 µM
O=C(O)c1ccc(N/N=C/c2ccc(-c3cc(Cl)ccc3Cl)o2)cc1 6.56 µM
Cc1cc(C)n2nc(SCCOc3ccccc3)nc2n1 7.36 µM
COc1cccc(COc2ccc3ccc(=O)oc3c2)c1 7.36 µM
COc1ccc(COc2ccc3ccc(=O)oc3c2)cc1 2.93 µM
CC(=O)N(c1nnc(-c2cccc(C)c2)s1)C1CCCC1 8.26 µM
CN(C)c1ccc(-c2nnc(-c3cccnc3)o2)cc1 1.31 µM
Cc1c(C(=O)NC2CCOC2)oc2c(F)cccc12 (configuration not stated) 5.85 µM
Cc1cccc(NC(=O)c2ccc(OC3CSC3)cc2)c1 2.93 µM
COc1cc(NC(=O)c2ccccc2Cl)ccc1NC(=O)c1cccs1 2.07 µM
O=C(NCCc1c[nH]c2ccccc12)c1ccc(F)cc1F 9.27 µM
Cc1ccc2nc(N3C(=O)C(O)=C(C(=O)c4ccco4)C3c3cccs3)sc2c1 (configuration not stated) 5.21 µM
CC(C)(C)c1ccc(SCCc2ccccn2)cc1 6.56 µM
Cc1cc(SCC(=O)c2ccccc2)nc(=O)[nH]1 4.14 µM
Cc1ccc(Nc2nc(C3CC3)cs2)cc1 1.65 µM
COc1ccc(/C(N)=N/OC(=O)C2CCCCC2)cc1OC 2.93 µM
CN1CCN(c2nc(-c3cc4ccccc4o3)cs2)CC1 5.21 µM
Cc1ccc(S(=O)(=O)/N=C(/NNC(=O)c2cccc(Cl)c2)c2ccccc2)cc1 1.85 µM
O=C(Nc1ccccc1C(F)(F)F)c1cc2ccccc2o1 1.17 µM
O=C(CSc1ccc(-c2ccccc2)nn1)c1cccs1 7.36 µM
CCOc1ccc(NC(=O)Nc2cc(C)ccc2F)cc1 1.85 µM
COc1cc(/C=C2/C(=O)ON=C2C)ccc1OCc1cccc(F)c1 10.4 µM
O=C(CCCOc1ccc(Cl)cc1Cl)Nc1ccccn1 11.7 µM
CC1=C(c2ccc(C)cc2)[N+](=O)C(C)(C)N1[O-] 3.69 µM
BrCCOCCOc1ccc2ccccc2c1 18.5 µM
C/C(=N\NC(=O)c1cccs1)C(C)(C)C 4.65 µM
CCOc1ccc(/C=N/NC(=O)c2ccoc2C)cc1OC 7.36 µM
CC1=NN(C(N)=S)C(=O)C1N=Nc1ccc(C)c(Br)c1 (configuration not stated) 1.47 µM
O=C(Nc1nc(-c2cccs2)cs1)C1=COCCO1 2.33 µM
CC1=NN(C(N)=S)C(=O)C1N=Nc1ccc(C)cc1C (configuration not stated) 3.69 µM
O=C(Nc1ccccc1)Nc1ccc2ccccc2c1 2.93 µM
CCNc1nc(N)nc(Oc2ccc(C(=O)OC)cc2)n1 8.26 µM
O=C(NCc1cccnc1)c1cc(-c2ccccc2)on1 18.5 µM
COc1ccc(/C=N/NC(=O)c2ccoc2C)cc1O 6.56 µM
COCCN1CCN(C(=O)c2cc(COc3cc(C)ccc3C)on2)CC1 11.7 µM
COc1ccccc1NC(=O)c1cc2ccccc2o1 2.93 µM
COc1ccccc1NC(=O)c1cc2ccc3cccnc3c2[nH]1 2.33 µM
C(=N\Nc1ccccn1)/c1ccc(N2CCOCC2)cc1 1.85 µM
Cc1ccc(Nc2nc(-c3ccc(O)c(O)c3)cs2)nc1 8.26 µM
O=C(Nc1ccc2oc(-c3ccc4ccccc4c3)nc2c1)c1cccs1 1.04 µM
CCOc1ccc(Nc2nc(-c3cccnc3)cs2)cc1 0.585 µM
COc1ccc(/C(N)=N/OC(=O)C2CCCCC2)cc1 4.65 µM
O=C(Nc1ccccc1F)c1cc2nc(C(F)F)cc(C(F)F)n2n1 18.5 µM
O=C(CCN1C(=O)c2ccccc2C1=O)Nc1ccc(-c2nc3ccccc3s2)cc1 0.261 µM
COc1ccc2oc(=O)c(C(=O)N3CCN(c4ccccc4C)CC3)cc2c1 2.07 µM
CC1=NN(C(N)=S)C(=O)C1N=Nc1cccc(Cl)c1 (configuration not stated) 7.36 µM
Cc1cccc(NC(=S)NNC(=O)c2ccccc2Br)c1 2.07 µM
Nc1ccc(Nc2nc(-c3cc4ccccc4oc3=O)cs2)cc1 2.93 µM
CCOC(=O)c1cnc(SCc2ccc(C)cc2)nc1N 7.94 µM
O=C(Nc1ccc2c(c1)OCCO2)C1CC1c1ccccc1 (configuration not stated) 7.36 µM
Clc1ccc(CSc2nnc3ccccn23)c(Cl)c1 16.5 µM
O=C(/C=C\Nc1ccc2c(c1)OCO2)c1ccc2c(c1)OCO2 5.85 µM
Nn1c(SCc2ccccc2)nc2ccccc21 4.14 µM
CCOC(=O)CSc1nc2cc3c(cc2cc1C#N)OCO3 1.04 µM
Cc1ccc2nc(/C=C/c3cccc(F)c3)ccc2c1 0.521 µM
O=[N+]([O-])c1ccccc1Nc1nc(-c2cccnc2)cs1 18.5 µM
Cc1nc(-c2ccc3c(c2)CCC(=O)N3)cs1 14.7 µM
Cc1ccc(OCC(=O)Nc2ccc3c(c2)OCO3)c([N+](=O)[O-])n1 7.36 µM
Nc1ccccc1C(=O)NNC1=C(C(=O)C(F)(F)F)CCC1 5.21 µM
O=C(O)CC/C(=N/NC(=O)c1cccs1)c1ccccc1 2.07 µM
O=C(Nc1ccc2oc(-c3ccc4ccccc4c3)nc2c1)c1cc(Br)ccc1Cl 16.5 µM
Fc1ccc(Nc2ccc(-c3ccc(F)cc3)nn2)cc1 3.29 µM
Cc1cccc(Nc2nc3c(s2)CCCC3)c1 2.07 µM
Cc1c(C(=O)NNC(=S)Nc2cccc(Cl)c2)nnn1-c1ccccc1 16.5 µM
COc1cccc(/C(C)=N/Nc2ncc(Cl)cc2Cl)c1 16.5 µM
Nc1nc(-c2cc3ccccc3o2)cs1 2.33 µM
COc1cccc2oc3ccc(C#CC4(N)CCCCC4)cc3c(=O)c12 7.36 µM
Cc1ccc(NC(=O)c2ncn(-c3ccccc3)n2)cc1Cl 3.29 µM
O=C(Nc1ccc2c(c1)OCO2)N1CCCc2ccccc21 13.1 µM
COc1cc(C2Nc3ccccc3C(=O)N2c2ccc(Cl)cc2)c(Cl)cc1OCC(=O)O (configuration not stated) 2.33 µM
CCc1cc(C(=O)NNC(=S)Nc2cccc(C)c2)cs1 4.14 µM
c1cnc2c(SCc3ccc(-c4nnco4)cc3)cccc2c1 13.1 µM
CCOc1ccc2nc(SCC(=O)c3cccs3)sc2c1 4.14 µM
O=C(O)c1ccccc1C(=O)NNc1cccc(Cl)n1 5.85 µM
N/C(=N\OC(=O)c1ccco1)c1ccc(Cl)cc1 4.65 µM
O=C(O)c1ccc(N/N=C/c2ccnc3ccccc23)cc1 3.69 µM
CC(=O)c1ccc(Oc2ncnc3c2oc2ccccc23)cc1 0.927 µM
O/N=C/c1cn(-c2ccc(Cl)cc2)nn1 13.1 µM
